# Many of the other results were omitted from the sample, so the strongest signals are more common in it than they were.
# Columns and labels:
# Test in all cases: glycan array binding signal (z-score within array); higher = stronger binding
# Conditions in all cases: glycan notation: IUPAC condensed, linker removed
# [1] = biological target: Gal(b1-4)GlcNAc(b1-3)Gal(b1-4)GlcNAc(b1-3)Gal(b1-4)GlcNAc(b1-3)Gal(b1-4)GlcNAc(b1-2)[Gal(b1-4)GlcNAc(b1-3)Gal(b1-4)GlcNAc(b1-3)Gal(b1-4)GlcNAc(b1-3)Gal(b1-4)GlcNAc(b1-6)]Man(a1-6)[Gal(b1-4)GlcNAc(b1-3)Gal(b1-4)GlcNAc(b1-3)Gal(b1-4)GlcNAc(b1-3)Gal(b1-4)GlcNAc(b1-2)Man(a1-3)]Man(b1-4)GlcNAc(b1-4)[Fuc(a1-6)]GlcNAc
# How it was run: (§1)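 Glycan array data were curated from 3228 arrays in the Consortium for Functional Glycomics database and kept only where the protein sequence was available. Glycan names were converted to IUPAC-condensed notation, and columns mapping to the same glycan were averaged. The binding signal is a within-array Z-score, averaged across arrays of the same protein sequence at different concentrations or buffers and across linkers. Negative Z-scores can be read as non-binding.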
# [2] = biological target: Gal(b1-4)GlcNAc(b1-3)Gal(b1-4)GlcNAc(b1-3)Gal(b1-4)GlcNAc(b1-3)Gal(b1-4)GlcNAc(b1-3)Gal(b1-4)GlcNAc(b1-2)Man(a1-3)[Gal(b1-4)GlcNAc(b1-3)Gal(b1-4)GlcNAc(b1-3)Gal(b1-4)GlcNAc(b1-3)Gal(b1-4)GlcNAc(b1-3)Gal(b1-4)GlcNAc(b1-2)Man(a1-6)]Man(b1-4)GlcNAc(b1-4)GlcNAc
# How it was run: as §1
# [3] = biological target: Gal(b1-4)GlcNAc(b1-3)Gal(b1-4)GlcNAc(b1-3)Gal(b1-4)GlcNAc(b1-3)Gal(b1-4)GlcNAc(b1-3)Gal(b1-4)GlcNAc(b1-2)Man(a1-3)[Gal(b1-4)GlcNAc(b1-3)Gal(b1-4)GlcNAc(b1-3)Gal(b1-4)GlcNAc(b1-3)Gal(b1-4)GlcNAc(b1-3)Gal(b1-4)GlcNAc(b1-2)Man(a1-6)]Man(b1-4)GlcNAc(b1-4)[Fuc(a1-6)]GlcNAc
# How it was run: as §1
# [4] = biological target: Gal(b1-4)GlcNAc(b1-3)Gal(b1-4)GlcNAc(b1-3)Gal(b1-4)GlcNAc(b1-3)Gal(b1-4)GlcNAc(b1-3)Gal(b1-4)GlcNAc(b1-3)Gal(b1-4)GlcNAc(b1-2)Man(a1-3)[Gal(b1-4)GlcNAc(b1-3)Gal(b1-4)GlcNAc(b1-3)Gal(b1-4)GlcNAc(b1-3)Gal(b1-4)GlcNAc(b1-3)Gal(b1-4)GlcNAc(b1-3)Gal(b1-4)GlcNAc(b1-2)Man(a1-6)]Man(b1-4)GlcNAc(b1-4)GlcNAc
# How it was run: as §1
# [5] = biological target: Gal(b1-4)GlcNAc(b1-3)Gal(b1-4)GlcNAc(b1-3)[Gal(b1-4)GlcNAc(b1-3)Gal(b1-4)GlcNAc(b1-6)]GalNAc
# How it was run: as §1
# [6] = biological target: Gal(b1-4)GlcNAc(b1-6)GalNAc
# How it was run: as §1
# Gal3S(b1-4)Glc6S = biological target: Gal3S(b1-4)Glc6S
# How it was run: as §1
# [7] = biological target: Gal3S(b1-4)[Fuc(a1-3)]Glc6S
# How it was run: as §1
# Gal6S(b1-4)Glc = biological target: Gal6S(b1-4)Glc
# How it was run: as §1
# [8] = biological target: GalNAc(b1-4)GlcNAc(b1-2)Man(a1-3)[GalNAc(b1-4)GlcNAc(b1-2)Man(a1-6)]Man(b1-4)GlcNAc(b1-4)GlcNAc
# How it was run: as §1
# [9] = biological target: GlcNAc(b1-3)Gal(b1-4)GlcNAc
# How it was run: as §1
# [10] = biological target: GlcNAc(b1-3)Gal(b1-4)GlcNAc(b1-3)Gal(b1-4)GlcNAc
# How it was run: as §1
# [11] = biological target: GlcNAc(b1-3)Gal(b1-4)GlcNAc(b1-3)Gal(b1-4)GlcNAc(b1-3)Gal(b1-4)GlcNAc(b1-3)Gal(b1-4)GlcNAc(b1-2)Man(a1-3)[GlcNAc(b1-3)Gal(b1-4)GlcNAc(b1-3)Gal(b1-4)GlcNAc(b1-3)Gal(b1-4)GlcNAc(b1-3)Gal(b1-4)GlcNAc(b1-2)Man(a1-6)]Man(b1-4)GlcNAc(b1-4)[Fuc(a1-6)]GlcNAc
# How it was run: as §1
# [12] = biological target: GlcNAc(b1-3)Gal(b1-4)GlcNAc(b1-3)Gal(b1-4)GlcNAc(b1-3)GalNAc
# How it was run: as §1
# [13] = biological target: GlcNAc(b1-4)GlcNAc(b1-4)GlcNAc(b1-4)GlcNAc(b1-4)GlcNAc
# How it was run: as §1
# Man(a1-6)Man = biological target: Man(a1-6)Man
# How it was run: as §1
# [14] = biological target: Neu5Ac(a2-3)Gal(b1-3)GlcNAc(b1-2)Man(a1-3)[Neu5Ac(a2-3)Gal(b1-3)GlcNAc(b1-2)Man(a1-6)]Man(b1-4)GlcNAc(b1-4)GlcNAc
# How it was run: as §1
# [15] = biological target: Neu5Ac(a2-3)Gal(b1-4)GlcNAc
# How it was run: as §1
# [16] = biological target: Neu5Ac(a2-3)Gal(b1-4)GlcNAc(b1-3)Gal(b1-4)[Fuc(a1-3)]GlcNAc
# How it was run: as §1
# [17] = biological target: Neu5Ac(a2-3)Gal(b1-4)GlcNAc(b1-3)GalNAc
# How it was run: as §1
# Neu5Ac(a2-6)Gal = biological target: Neu5Ac(a2-6)Gal
# How it was run: as §1
# [18] = biological target: Neu5Ac(a2-6)Gal(b1-4)GlcNAc(b1-2)Man
# How it was run: as §1
# [19] = biological target: Neu5Ac(a2-6)Gal(b1-4)GlcNAc(b1-2)[Neu5Ac(a2-6)Gal(b1-4)GlcNAc(b1-4)]Man(a1-3)[GlcNAc(b1-4)][Neu5Ac(a2-6)Gal(b1-4)GlcNAc(b1-2)[Neu5Ac(a2-6)Gal(b1-4)GlcNAc(b1-6)]Man(a1-6)]Man(b1-4)GlcNAc(b1-4)GlcNAc
# How it was run: as §1
# [20] = biological target: Neu5Ac(a2-6)GlcNAc(b1-4)GlcNAc(b1-4)GlcNAc
# How it was run: as §1
# [21] = biological target: Neu5Ac(a2-8)Neu5Ac(a2-3)Gal(b1-3)GalNAc(b1-4)[Neu5Ac(a2-3)]Gal(b1-4)Glc
# How it was run: as §1
# [22] = biological target: Neu5Ac(a2-8)Neu5Ac(a2-8)Neu5Ac(a2-3)[Gal(b1-3)GalNAc(b1-4)]Gal(b1-4)Glc
# How it was run: as §1
# [23] = biological target: Neu5Gc(a2-3)Gal(b1-3)[Fuc(a1-4)]GlcNAc
# How it was run: as §1
binder,measurement,setting,value
"Gal 8 (Mus musculus), Q9JL15 (protein) MGGSHHHHHHGMASMLSLNNLQNIIYNPIIPYVGTITEQLKPGSLIVIRGHVPKDSERFQVDFQLGNSLKPRADVAFHFNPRFKRSSCIVCNTLTQEKWGWEEITYDMPFRKEKSFEIVFMVLKNKFQVAVNGRHVLLYAHRISPEQIDTVGIYGKVNIHSIGFRFSSASALPHTLGDLQSMETSALGLTQINRENIQKPGKLQLSLPFEARLNASMGPGRTVVIKGEVNTNARSFNVDLVAGKTRDIALHLNPRLNVKAFVRNSFLQDAWGEEERNITCFPFSSGMYFEMIIYCDVREFKVAINGVHSLEYKHRFKDLSSIDTLSVDGDIRLLDVRSW",glycan array binding signal (z-score),[1],2.76
same,glycan array binding signal (z-score),[2],3.48
same,glycan array binding signal (z-score),[3],3.61
same,glycan array binding signal (z-score),[4],3.5
same,glycan array binding signal (z-score),[5],-0.063
same,glycan array binding signal (z-score),[6],-0.214
same,glycan array binding signal (z-score),Gal3S(b1-4)Glc6S,0.566
same,glycan array binding signal (z-score),[7],-0.498
same,glycan array binding signal (z-score),Gal6S(b1-4)Glc,-0.532
same,glycan array binding signal (z-score),[8],-0.195
same,glycan array binding signal (z-score),[9],-0.163
same,glycan array binding signal (z-score),[10],1.11
same,glycan array binding signal (z-score),[11],3.01
same,glycan array binding signal (z-score),[12],0.651
same,glycan array binding signal (z-score),[13],-0.54
same,glycan array binding signal (z-score),Man(a1-6)Man,-0.51
same,glycan array binding signal (z-score),[14],-0.466
same,glycan array binding signal (z-score),[15],-0.517
same,glycan array binding signal (z-score),[16],-0.215
same,glycan array binding signal (z-score),[17],-0.525
same,glycan array binding signal (z-score),Neu5Ac(a2-6)Gal,-0.511
same,glycan array binding signal (z-score),[18],-0.548
same,glycan array binding signal (z-score),[19],-0.602
same,glycan array binding signal (z-score),[20],-0.545
same,glycan array binding signal (z-score),[21],0.316
same,glycan array binding signal (z-score),[22],-0.539
same,glycan array binding signal (z-score),[23],-0.514

# Reference: the supplement of paper PMC8728848
